Measured values published in ChEMBL document CHEMBL1156829.
The full ranking holds about 5,400 compounds; the median of “IFI” is about 2, and the highest 2% start at about 22. The full list was thinned out, with the highest values kept by preference.

Assay: NOVARTIS: Inhibition Frequency Index (IFI) - the number of HTS assays where a compound showed > 50% inhibition/induction, expressed as a percentage of the number of assays in which the compound was tested.
Type: functional

Question: With `OC1(c2ccc3ccccc3c2)c2c(c3ccccc3c3ccccc23)C2=NCCN21` (configuration not stated) as the molecule, how does the IFI read?
Answer: 3.25%

Question: For `O=C(NC(=C(Cl)Cl)[P+](c1ccccc1)(c1ccccc1)c1ccccc1)c1ccc(F)cc1`, which IFI is on record?
Answer: 27.3%

Question: Which IFI does the source give for `Cc1onc(-c2ccccc2)c1C(=O)N1CCC(CNc2c(-c3ccc(F)cc3)nc3ccccn23)CC1` here?
Answer: 5.56%

Question: Which IFI does the source give for `CC[n+]1c(/C=C2\Sc3ccc(C)cc3N2CCO)ccc2ccccc21` here?
Answer: 15.4%

Question: Which IFI does the source give for `CC(C(=O)NCCCN)N(Cc1ccccc1)S(C)(=O)=O` (configuration not stated) here?
Answer: 3.92%

Question: Which IFI does the source give for `CCOc1cccc2oc(=O)c(C(=O)Nc3cc(C(C)(C)C)on3)cc12` here?
Answer: 0%

Question: With `CC(=O)NC(CO)C(O)c1ccc([N+](=O)[O-])cc1` (configuration not stated) as the molecule, how does the IFI read?
Answer: 0%

Question: With `COc1cccc(CNc2ncnc3sc(C(=O)NCC4COCCO4)c(C)c23)c1OC` (configuration not stated) as the molecule, how does the IFI read?
Answer: 1%

Question: Which IFI does the source give for `C=CCSc1oc(-c2ccco2)nc1[P+](c1ccccc1)(c1ccccc1)c1ccccc1` here?
Answer: 23.1%

Question: With `O=c1c2ccccc2[nH]c2ccc(F)cc12` as the molecule, how does the IFI read?
Answer: 0%

Question: With `COc1ccc(OC)c(NC(=O)c2cnn3c(C(F)(F)F)cc(-c4ccc(OC)c(OC)c4)nc23)c1` as the molecule, how does the IFI read?
Answer: 2.38%

Question: With `CC[n+]1c(/C=C2\Sc3oc4ccccc4c3N2C)ccc2cc(C)ccc21` as the molecule, how does the IFI read?
Answer: 26.1%

Question: For `O=c1cc[nH]c2cc(N3CCCCCC3)c(F)cc12`, which IFI is on record?
Answer: 0%

Question: With `COc1ccc(-c2n(C)c3ccccc3[n+]2CC(=O)OC2CC(C)CCC2C(C)C)cc1` (configuration not stated) as the molecule, how does the IFI read?
Answer: 22.7%

Question: For `CCC(/C=C1\Sc2ccc(OC)cc2N1CCCS(=O)(=O)O)=C\c1sc2ccc(OC)cc2[n+]1CCCS(=O)(=O)O`, which IFI is on record?
Answer: 22.7%

Question: For `COc1ccc(S(=O)(=O)N(C)CCCNc2ccnc3cc(Cl)ccc23)cc1`, which IFI is on record?
Answer: 10.2%

Question: With `O=S(=O)(Nc1cc(Sc2nc[nH]n2)c(O)c2ccccc12)c1ccc(F)cc1` as the molecule, how does the IFI read?
Answer: 23.1%

Question: For `CC(C)CN1C(=O)c2ccccc2C(C(=O)Nc2ccc(C(C)C)cc2)C1c1cccs1` (configuration not stated), which IFI is on record?
Answer: 6.06%

Question: For `Cc1cc(C)c2cc(CN(CCN(C)C)C(=S)NCCCN(C)C)c(=O)[nH]c2c1`, which IFI is on record?
Answer: 3.12%

Question: With `CCC(c1nc2ccccc2c(=O)n1CCOC)N1CCNCC1` (configuration not stated) as the molecule, how does the IFI read?
Answer: 3.31%

Question: Which IFI does the source give for `CCCN1/C(=C/c2sc3ccccc3[n+]2CC)C=Cc2ccccc21` here?
Answer: 23.1%

Question: Which IFI does the source give for `CCOC(=O)N1CCN(C(=O)C(=O)NNC(=O)COc2ccc(Cl)cc2Br)CC1` here?
Answer: 0%

Question: Which IFI does the source give for `CC1(C)C2CCC(C2)C1(C)NC(=S)NN=Cc1ccccn1` (configuration not stated) here?
Answer: 26%

Question: With `c1ccc(-c2cc(NCCCN3CCOCC3)nc(-c3ccccn3)n2)nc1` as the molecule, how does the IFI read?
Answer: 15.4%

Question: For `CC1=C(C(=O)Nc2ccccn2)C(c2ccc(O)cc2)n2ncnc2N1` (configuration not stated), which IFI is on record?
Answer: 0%

Question: For `Cc1ccccc1C[n+]1cc(-c2ccc(Cl)cc2)n2c1CCC2`, which IFI is on record?
Answer: 7.14%

Question: For `Cc1ccccc1CN1CCN(C/C=C/c2ccccc2)CCC1=O`, which IFI is on record?
Answer: 0.962%

Question: For `CCOC(=O)c1c(-c2ccc3c(c2)OCO3)[nH]c2cc(OC)ccc2c1=O`, which IFI is on record?
Answer: 0%

Question: For `CN(C)c1ccc(-c2cc(-c3ccccc3)[s+]c(-c3ccccc3)c2)cc1`, which IFI is on record?
Answer: 31.4%

Question: For `Cc1ccc(S(=O)(=O)N=C2C=C(Sc3nc4ccccc4[nH]3)C(=O)c3ccccc32)cc1`, which IFI is on record?
Answer: 12.7%

Question: For `COCCOC(=O)C1=C(C)NC2=C(C(=O)CC(c3ccc(OC)c(OC)c3)C2)C1c1ccccc1Cl` (configuration not stated), which IFI is on record?
Answer: 2.33%

Question: With `COc1ccc(CCNc2nc(NCCCn3ccnc3)ncc2C(=O)NCC(C)C)cc1OC` as the molecule, how does the IFI read?
Answer: 1.92%

Question: Which IFI does the source give for `Cc1ccc(Cn2c(N3CCC(C(=O)NCc4ccccn4)CC3)nc3ccccc32)cc1` here?
Answer: 0%

Question: Which IFI does the source give for `CCN1/C(=C/c2sc3ccc(Br)cc3[n+]2CC)C=Cc2ccccc21` here?
Answer: 15.4%

Question: For `O=C(Nc1cccc(Oc2ccccc2)c1)NC(CN1CCCC1)c1ccccc1` (configuration not stated), which IFI is on record?
Answer: 7.04%

Question: For `CCN1/C(=C/c2sc3ccc(-c4ccccc4)cc3[n+]2CCO)C=Cc2cc(OC)ccc21`, which IFI is on record?
Answer: 7.14%

Question: For `CC[n+]1c(/C=C2\Sc3ccccc3N2CCO)ccc2cc(C)ccc21`, which IFI is on record?
Answer: 6.35%

Question: For `CC1(C)C(=O)C2(CCCCC2)C(=O)OC1/C=C/c1ccccc1` (configuration not stated), which IFI is on record?
Answer: 1.49%

Question: Which IFI does the source give for `Cc1ccccc1C=NNc1nc2ccccc2[nH]1` here?
Answer: 0%

Question: Which IFI does the source give for `COc1ccc(C2=C(c3ccc(OC)cc3)C3(c4ccccc4)C(=O)C2(c2ccccc2)C2C(=O)N(c4ccc(F)cc4)C(=O)C23)cc1` (configuration not stated) here?
Answer: 0%

Question: For `Cc1ccc(Nc2nc(-c3ccccn3)cs2)cc1`, which IFI is on record?
Answer: 3.62%

Question: With `OC(Cn1nnc2ccccc21)Cn1c2ccc(Br)cc2c2cc(Br)ccc21` (configuration not stated) as the molecule, how does the IFI read?
Answer: 2.01%

Question: Which IFI does the source give for `CC[n+]1c(/C=C(C)/C=C2\Sc3ccccc3N2CCO)sc2ccccc21` here?
Answer: 7.69%

Question: With `CC(C)(C)c1ccc(CNC(=O)C(Cc2ccc(O)cc2)c2ccccc2)cc1` (configuration not stated) as the molecule, how does the IFI read?
Answer: 0%

Question: For `CC(=O)Nc1ccc(NC2=CC(=NS(=O)(=O)c3ccccc3)c3ccccc3C2=O)cc1`, which IFI is on record?
Answer: 7.69%

Question: For `O=C1C(Sc2nnc[nH]2)=CC(=NS(=O)(=O)c2cccs2)c2ccccc21`, which IFI is on record?
Answer: 25%

Question: With `CCCCNC(=S)N(Cc1cccs1)Cc1cc2cc(C)ccc2[nH]c1=O` as the molecule, how does the IFI read?
Answer: 1.82%
